Hit rate of the full screen: of about 330,000 compounds, about 1,900 (0.58%) were called active. Inconclusive results (about 4%) are left out. Cut-off read from the data, not from the text of the source: inconclusive = inhibition above about 70% without an active follow-up result; inactive = below that. Only a sample is shown. Entries with a potency or affinity are not part of this list.
Assay: M. tuberculosis growth inhibition, HTS (AID 449762);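 note: bacterial growth assessed after seven days of incubation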
Conditions: M. tuberculosis H37Rv growth inhibition, 7H9 media; at 25 µM; hits give high values
For `Cc1ccc(-c2nsc3c(N4CCC(C(N)=O)CC4)ncnc23)cc1`, the inhibition was -5.48% (inactive).
With `O=c1c(C=NCc2ccccc2)c(NCc2ccccc2)nc2ccccn12` the inhibition was 11.6% (inactive).
In the case of `COc1ccc(C(=O)N/C(N)=N/c2nc3ccccc3o2)cc1`, the inhibition is reported as 43% (inactive).
For `COC(=O)CSc1nc2ccccc2o1`, the inhibition was 20% (inactive).
For `O=C(O)c1ccc(NS(=O)(=O)c2ccc3c(c2)OCCCO3)cc1`, the inhibition was 5.48% (inactive).
With `COc1ccc(N(CC(=O)NC2CCCCCC2)S(=O)(=O)c2ccccc2)cc1Cl` the inhibition was 11.1% (inactive).
With `O=[N+]([O-])c1cc(-c2ccc(/C=N/n3cnnc3)o2)ccc1Cl` the inhibition was 16.1% (inactive).
With `O=[N+]([O-])c1ccc(Cl)c(-c2ccc(/C=N/n3cnnc3)o2)c1` the inhibition was -1.71% (inactive).
In the case of `C/C=C1\COC(C(=O)NCCCN2CCCC2=O)(C(F)(F)F)C=C1C=C(C)C` (stereo unspecified), the inhibition is reported as 2.64% (inactive).
In the case of `CN(C(=O)CSC1=Nc2ccccc2C2=NC(c3ccccc3)C(=O)N12)C1CCCCC1` (stereo unspecified), the inhibition is reported as -5.75% (inactive).
For `NC(=O)CSC1=Nc2ccccc2C2=NC(c3ccccc3)C(=O)N12` (stereo unspecified), the inhibition was 4.02% (inactive).
For `CCOC(=O)Cn1nnc(-c2ccccc2)n1`, the inhibition was -9.53% (inactive).
In the case of `CCn1c(-c2ccccc2)ccc(C#N)c1=O`, the inhibition is reported as -2.43% (inactive).
With `CCOC(=O)Cn1c(-c2ccccc2)cc(SC)c(C#N)c1=O` the inhibition was 13.1% (inactive).
With `NC(=O)Cn1nc(-c2ccccc2)nc1-c1ccccc1` the inhibition was -2.98% (inactive).
For `COc1cc2cnc(-c3ccccc3)cc2cc1OC`, the inhibition was 61.6% (inactive).
With `CN(C)/C=N/NC(=O)c1ccc(Cl)cc1` the inhibition was -3.16% (inactive).
In the case of `O=C(CCCCCn1nnc2ccccc2c1=O)Nc1ccccc1F`, the inhibition is reported as -1.21% (inactive).
With `COc1ccc(CNC(=O)CN(Cc2ccc(Cl)cc2)S(=O)(=O)c2ccccc2)cc1` the inhibition was -11.8% (inactive).
With `CCC(=O)Nc1cc(-c2nn(C)c(=O)c3ccccc23)ccc1N1CCCCC1` the inhibition was -0.54% (inactive).
For `CC(=O)Nc1cc(-c2nn(C)c(=O)c3ccccc23)ccc1N1CCCCC1`, the inhibition was 5.24% (inactive).
For `CC(=Nc1ccc2c(c1)CCC2)c1c(O)n(-c2ccccc2)c(=O)[nH]c1=O`, the inhibition was 0.86% (inactive).
With `Cc1cccc(CS(=O)(=O)Cc2ccc(C(=O)NCCCN3CCOCC3)o2)c1` the inhibition was -7.1% (inactive).
In the case of `Cc1ccc(NC(=O)COC(=O)C(NS(=O)(=O)c2ccc(Cl)cc2)C(C)O)cc1` (stereo unspecified), the inhibition is reported as -2.52% (inactive).
For `COc1cc(Cl)c(C)cc1NC(=O)COC(=O)C(NS(=O)(=O)c1ccc(Cl)cc1)C(C)O` (stereo unspecified), the inhibition was -9.26% (inactive).
For `OCC(CBr)(CBr)CBr`, the inhibition was -6.91% (inactive).
For `CCC1=NC(c2ccc(OC)cc2)N(O)C1(C)C` (stereo unspecified), the inhibition was -1.62% (inactive).
For `CC(O)(CS(=O)(=O)Cc1ccccc1)C(=O)Nc1cccc(C(F)(F)F)c1` (stereo unspecified), the inhibition was 8.28% (inactive).
With `Cc1[nH]c2ccccc2c1/C=N/Nc1nc(Nc2ccc(F)cc2)nc(N2CCOCC2)n1` the inhibition was 62.1% (inactive).
In the case of `C(=N\Nc1nc(Nc2ccccc2)nc(N2CCOCC2)n1)/c1c[nH]c2ccccc12`, the inhibition is reported as 41.1% (inactive).
In the case of `O=c1[nH]c(C2CCN(S(=O)(=O)c3ccc4c(c3)OCCO4)CC2)nc2c1nnn2Cc1ccc(F)cc1`, the inhibition is reported as 37.9% (inactive).
In the case of `Cc1ccc(C)c(S(=O)(=O)N2CCC(c3nc4c(nnn4Cc4ccc(F)cc4)c(=O)[nH]3)CC2)c1`, the inhibition is reported as 7.99% (inactive).
With `Cn1c(CC(=O)Nc2ccc(F)cc2)c(Sc2ccccc2)c2ccccc21` the inhibition was 3.85% (inactive).
With `NC(=O)C1CCCN(C(=S)NCc2ccc3c(c2)OCO3)C1` (stereo unspecified) the inhibition was -1.44% (inactive).
In the case of `CCOc1cc(/C=C/C(=O)OCC(=O)NCC2CCCO2)cc(Cl)c1OC` (stereo unspecified), the inhibition is reported as 1.07% (inactive).
In the case of `O=C(c1ccc(Cl)cc1)N1CCCC(c2ccccc2)=N1`, the inhibition is reported as 2.03% (inactive).
In the case of `O=C(C1CC1)N1N=C(c2ccc(Cl)cc2)CC1(O)C(F)(F)F` (stereo unspecified), the inhibition is reported as 49% (inactive).
With `CCN(CCO)C(=S)Nc1cc(S(=O)(=O)N(C)C)ccc1C` the inhibition was -0.4% (inactive).
In the case of `CCOC(=O)c1c(C)[nH]c(C(=O)N2CCN(c3ccc(OC)cc3)CC2)c1C`, the inhibition is reported as 53.5% (inactive).
For `CCOC(=O)c1[nH]c(C)c(C(=O)N2CCN(c3ccc(OC)cc3)CC2)c1C`, the inhibition was -0.98% (inactive).
In the case of `C[C@H](CO)N1C[C@H](C)[C@H](CN(C)Cc2ccncc2)Oc2ccc(NC(=O)Nc3ccc(C(F)(F)F)cc3)cc2CC1=O`, the inhibition is reported as 62.2% (inactive).
In the case of `C=CCNC(=O)c1ccc(-c2nc(-c3ccccc3)cs2)cc1`, the inhibition is reported as 1.66% (inactive).
In the case of `CN(C)CCCNC(=O)c1ccc(-c2ccccc2)cc1`, the inhibition is reported as -5.39% (inactive).
In the case of `O=C(NN=C1CCCC1)c1cccc(O)c1`, the inhibition is reported as -8.1% (inactive).
With `CCCNC(=O)CSc1n[nH]c(=O)n1CCc1ccccc1` the inhibition was 7.69% (inactive).
For `CCOC(=O)c1c(NC(=O)CCN2C(=O)c3cccc([N+](=O)[O-])c3C2=O)sc(C(=O)OC(C)C)c1C`, the inhibition was 3.56% (inactive).
With `CCOc1ccc(Nc2nc(-c3cccnc3)cs2)cc1` the inhibition was 4.09% (inactive).
For `CCOc1ccc(NC(=O)CC2CC(C)(C)OC2=O)cc1` (stereo unspecified), the inhibition was -2.88% (inactive).
With `CC(=O)Nc1ccc(NC(=O)C(C)OC(=O)c2cc(S(=O)(=O)N(C)C)ccc2N2CCCC2)cc1` (stereo unspecified) the inhibition was 1.92% (inactive).
With `Cc1ccc(C2=NC(C)(C)NC2=O)cc1` the inhibition was 11.8% (inactive).
For `O/N=C/c1ccnc(SCc2ccccc2)n1`, the inhibition was 16.4% (inactive).
For `CSc1nccc(N/N=C/c2ccccc2)n1`, the inhibition was 0.53% (inactive).
For `CC(CN1CCC(O)CC1)c1ccccc1` (stereo unspecified), the inhibition was -0.24% (inactive).
With `Clc1ccccc1CNC1CN2CCC1CC2` (stereo unspecified) the inhibition was -2.13% (inactive).
For `FC(F)(F)c1nnc2ccc(N3CCCC3)nn12`, the inhibition was -7.59% (inactive).
With `FC(F)(Cl)c1nnc2ccc(Sc3ccccn3)nn12` the inhibition was 2.59% (inactive).
With `COC(=O)c1cnc2ccccc2n1` the inhibition was -3.05% (inactive).
For `O=C(OCc1c(F)cccc1Cl)c1cnc2ccccc2n1`, the inhibition was 48.8% (inactive).
With `CC(C)C(NS(=O)(=O)c1cccs1)C(=O)NCCCN1CCCCCC1` (stereo unspecified) the inhibition was -1.69% (inactive).
With `COc1ccc(OCCCC(=O)Nc2ccc(N3CCCCC3)cc2)cc1` the inhibition was -1.89% (inactive).
For `CCCc1nnc(NC(=O)CCC(=O)N2CCN(c3nc(C)cc(C)n3)CC2)s1`, the inhibition was 0.06% (inactive).
In the case of `COc1ccc(S(=O)(=O)Cc2ccc(C(=O)NCCCN3CCc4ccccc4C3)o2)cc1`, the inhibition is reported as -0.56% (inactive).
With `COc1cccc(OC)c1OCCCCCc1c(C)n[nH]c1C` the inhibition was -7.6% (inactive).
In the case of `COc1cccc(OC)c1OCCCCc1c(C)n[nH]c1C`, the inhibition is reported as 4.51% (inactive).
For `COCC(C)NC(=O)Cc1ccc(F)cc1` (stereo unspecified), the inhibition was -4.61% (inactive).
In the case of `O=C(NC1CCN(Cc2ccccc2)CC1)c1cccc(S(=O)(=O)Nc2ccc(F)cc2)c1`, the inhibition is reported as 37.8% (inactive).
For `COc1ccc(NS(=O)(=O)c2cccc(C(=O)NC3CCN(Cc4ccccc4)CC3)c2)cc1`, the inhibition was 6.7% (inactive).
With `COCc1cc(C)nc(SCc2ccccc2)c1C#N` the inhibition was 15.8% (inactive).
In the case of `COc1ccc(/C=C/C(=O)Oc2cccc(/C=N/NC(=O)c3cccc(F)c3)c2)cc1`, the inhibition is reported as 7.76% (inactive).
In the case of `O=C(Oc1cccc(-n2cnnn2)c1)c1ccccc1Cl`, the inhibition is reported as -11.6% (inactive).
In the case of `CCc1ccccc1NC(=O)c1noc(C(C)C)c1[N+](=O)[O-]`, the inhibition is reported as 2.17% (inactive).
For `Cc1ccc(NC(=O)c2noc(C(C)C)c2[N+](=O)[O-])cc1`, the inhibition was 0.01% (inactive).
For `COc1ccc(C(C(=O)NC2CCCC2)N(Cc2ccco2)C(=O)c2snc(C(N)=O)c2N)cc1OC` (stereo unspecified), the inhibition was 3.33% (inactive).
In the case of `COc1cccc(/C=N/NC(=O)c2cccc([N+](=O)[O-])c2)c1OS(=O)(=O)c1ccccc1`, the inhibition is reported as -10.3% (inactive).
In the case of `Cc1nc(-c2ccc(NC(=O)C3CC3)cc2)cs1`, the inhibition is reported as 37.4% (inactive).
With `Cc1cc(Nc2cc(N3CCN(C)CC3)nc(Sc3ccc(NC(=O)C4CC4)cc3)n2)n[nH]1` the inhibition was 3.52% (inactive).
In the case of `COc1cccc(NC(=O)Cn2c(=O)n(-c3ccccc3)c(=O)c3oc4ccccc4c32)c1`, the inhibition is reported as -3.21% (inactive).
For `Cc1ccc2c(c1)c1c(n2C)C(C(N)=O)CCC1` (stereo unspecified), the inhibition was -14.2% (inactive).
For `c1ccc(Cn2c(CNc3nc4ccccc4n3CCN3CCOCC3)nc3ccccc32)cc1`, the inhibition was 10.7% (inactive).
With `Cn1c(CNc2nc3ccccc3n2CCN2CCCCC2)nc2ccccc21` the inhibition was 1.84% (inactive).
With `Cc1ccc(C(=O)N/C(=C/c2cccs2)C(=O)NCCCn2ccnc2)cc1` the inhibition was -0.44% (inactive).
In the case of `O=C(NCCCSc1ccccc1)c1cccnc1`, the inhibition is reported as 2.65% (inactive).
With `NC(=O)N/N=C/c1ccc2cccc(OCc3ccccc3)c2n1` the inhibition was 12.6% (inactive).
With `O=C(Cc1ccccc1)N/N=C/c1ccccn1` the inhibition was -3.52% (inactive).
With `CC(N)(C(=O)O)c1cccc(OCc2cccc(Cl)c2)c1` (stereo unspecified) the inhibition was -9.95% (inactive).
For `CN(C(=O)CSc1nccc(=O)[nH]1)C1CCCCC1`, the inhibition was -5.2% (inactive).
With `CCCn1c(Nc2ccccc2)nc2ccccc21` the inhibition was 3.3% (inactive).
With `CCCn1c(Nc2ccccc2C)nc2ccccc21` the inhibition was -13.5% (inactive).
With `CCN1CCN(Cc2cc(Br)ccc2O)CC1` the inhibition was -0.17% (inactive).
In the case of `CC(C)CCC(C)NC(=O)CN1C(=O)NC(C)(c2ccc3ccccc3c2)C1=O` (stereo unspecified), the inhibition is reported as -6.81% (inactive).
With `COc1ccc(C(=O)OCC(=O)NC2CC2)cc1F` the inhibition was 2.71% (inactive).
With `NNC(=S)NCc1ccco1` the inhibition was -5.28% (inactive).
With `CCNC(=S)NCc1ccco1` the inhibition was 8.6% (inactive).
With `CC[C@@H]1CN(C)[C@H]2Cc3c([nH]c4ccccc34)C(=O)C[C@@H]1[C@@H]2C(=O)OC` the inhibition was -5.83% (inactive).
With `COc1ccc(C2CC(c3ccc(Cl)cc3)n3nc(N)nc3N2)cc1` (stereo unspecified) the inhibition was 1.53% (inactive).
With `CCCc1nn2c(=O)c(C(c3cccc(Cl)c3)c3c(O)nc4sc(CCC)nn4c3=O)c(O)nc2s1` the inhibition was -6.75% (inactive).

— PubChem BioAssay AID449762 (Southern Research Specialized Biocontainment Screening …, 2010)
